Assay results as given in the supplement of paper PMC12340641.
Whole data set: some 1,000 compounds, median “relative growth in counter assay (no AraC = 100%, AraC + DMSO = 0%)” near -1.1, cut for the highest 2% near 20. The entries come from a sample that favours the highest values as a whole.

Test system: HEK293FT dCK*-only
Assay: relative growth in counter assay (no AraC = 100%, AraC + DMSO = 0%); higher = more growth rescue independent of IKZF1
Details: compound concentration: 5 uM; AraC concentration: 0.3 uM; overnight pretreatment + 4 days AraC
Method: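 Growth recovery screen of the molecular-glue-like (Specs) library. HEK293FT cells expressing a dCK*-IKZF1 fusion (primary) or dCK* alone (counter) were pretreated overnight with compound at 5 uM, then given 0.3 uM AraC for 4 days. Hoechst nuclei were counted by imaging. Primary: normalised to pomalidomide (100%) and DMSO (0%), mean of 2 replicates. Counter: normalised to no-AraC (100%) and AraC+DMSO (0%), single replicate.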

SMILES	relative growth in counter assay [%]
O=S(=O)(Nc1ncccn1)c1ccc(-n2cnnn2)cc1	-1.47
O=C(O)CCOCCOCCOCCNc1cc2c(cc1F)C(=O)N(C1CCC(=O)NC1=O)C2=O (centres undefined)	0.94
COc1ccc(C(=O)Nc2ccc(S(=O)(=O)Nc3cc(C)nc(C)n3)cc2)cc1	-14
O=C(Nc1ccc(S(=O)(=O)Nc2ncccn2)cc1)c1ccccc1Br	-0.83
CC(C)(N)C(=O)N1CCC(c2cccc(Nc3ncc(CC(F)(F)F)s3)n2)CC1	-21.1
COc1cccc(C(=O)Nc2ccc(S(=O)(=O)Nc3ncccn3)cc2)c1	-5
Cc1ccc(OCC(=O)Nc2ccc(S(=O)(=O)Nc3ncccn3)cc2)cc1C	2.12
COc1cccc(CC(=O)N2CCC(c3cccc(Nc4nc(C)c(C)s4)n3)CC2)c1	2.52
CCOCCC(=O)Nc1ccc(S(=O)(=O)Nc2nccc(C)n2)cc1	-2.85
Cc1ccc(Nc2nc(-c3sc(NC(=O)c4ccccc4)nc3C)cs2)nc1	74.3
O=[N+]([O-])c1ccc(S(=O)(=O)Nc2ccc(S(=O)(=O)Nc3ncccn3)cc2)cc1	0.33
Cc1ccc(OCC(=O)Nc2ccc(S(=O)(=O)Nc3cc(C)nc(C)n3)cc2)c(C)c1	-2.7
Cc1cnc(Nc2cccc(C3CN(C(=O)C4(c5ccccc5)CC4)CCO3)n2)s1 (centres undefined)	-7.66
COc1ccc(-c2csc(Nc3ccc(S(=O)(=O)Nc4nc(C)cc(C)n4)cc3)n2)cc1	-6.81
COc1cc2c(cc1CCC(=O)N1CCCC1c1cccc(Nc3nccs3)n1)CCC2 (centres undefined)	-3.49
Cc1cnc(NC(=O)CN2CCC(c3cccc(Nc4nc(C)c(C)s4)n3)CC2)s1	24.2
NC(=O)CN1CCCCC1c1csc(Nc2ccccn2)n1 (centres undefined)	8.38
CC1(C)C=C(CC(=O)N2CCOC(c3cccc(Nc4nccs4)n3)C2)CC(C)(C)N1 (centres undefined)	6.81
Cc1cc(C)nc(NS(=O)(=O)c2ccc(NC(=O)CSc3nc(C)cc(C)n3)cc2)n1	-6.83
COc1ccccc1OCC(=O)Nc1ccc(S(=O)(=O)Nc2nc(C)cc(C)n2)cc1	-7.04
CC(=O)Nc1ccc(S(=O)(=O)N(Cc2ccccc2)c2ccccn2)cc1	21
Cn1c(SCC(=O)Nc2ccccn2)nc2ccccc21	0.85

SMILES	relative growth in counter assay [%]
Cc1noc(CCC(=O)N2CCOC(c3cccc(Nc4nc(C)c(C)s4)n3)C2)n1 (centres undefined)	5.54
Cc1csc(Nc2cccc(C3CCCN3C(=O)c3cnc(C)nc3C)n2)n1 (centres undefined)	-4.08
CCCc1cnc(Nc2cccc(C3CCN(C(=O)[C@@H](N)C(C)O)CC3)n2)s1 (some centres undefined)	-24.9
CNC(=O)C1(c2cccc(Nc3ncc(C)s3)n2)CCN(C(=O)C2CCCCC2)CC1	-21.2
CC(=O)N1CCC(Cc2cccc(Nc3nccs3)n2)CC1	-8.99
Cc1csc(Nc2cccc(C3CN(C(=O)CCc4nc(C)no4)CCO3)n2)n1 (centres undefined)	4.72
COc1ccc2[nH]c3nc(SCC(=O)Nc4cccc(F)c4)nnc3c2c1	-13.9
CCCc1cnc(Nc2cccc(C3CN(C(=O)C4CCCCC4)CCO3)n2)s1 (centres undefined)	-12.3
CCCC(C)C(=O)Nc1ccc(S(=O)(=O)Nc2nccc(C)n2)cc1 (centres undefined)	-3.64
COc1ccc(Br)cc1/C=N/NS(=O)(=O)c1ccccc1	-21.2
Cc1ccnc(NS(=O)(=O)c2ccc(NC(=O)Cc3c(F)cccc3Cl)cc2)n1	10
Cc1cnc(Nc2cccc(C3CCN(CC(=O)N(C)C4CCCCC4)CC3)n2)s1	-15.6
CCC(Oc1ccccc1)C(=O)Nc1ccc(S(=O)(=O)Nc2ncccn2)cc1 (centres undefined)	27.4
COc1ccc(N2C(=O)c3ccc(Oc4ccccc4)cc3C2=O)cc1	-22.4
CC(=O)N1CCCC1c1cccc(Nc2nc(C)cs2)n1 (centres undefined)	-5.77
CC(C)(C)N1CC(C(=O)Nc2ccc(S(=O)(=O)Nc3ncccn3)cc2)CC1=O (centres undefined)	4.79
Cc1cccc(N2CC(C(=O)Nc3ccc(S(=O)(=O)Nc4ncccn4)cc3)CC2=O)c1C (centres undefined)	2.21
CCCCc1cnc(Nc2cccc(C3CCN(C(=O)[C@@H]4CCCN4CCO)CC3)n2)s1	2.3
Cc1ccc(CC(=O)N2CCOC(c3cccc(Nc4nccs4)n3)C2)cc1C (centres undefined)	-4.97
COCC(C)NC(=O)CN1CCC(c2cccc(Nc3nc(C)c(C)s3)n2)CC1 (centres undefined)	25.6
CC(C)(N)C(=O)N1CCC(c2cccc(Nc3ncc(-c4cccnc4)s3)n2)CC1	-23.8
CC(C)(C)C(=O)N1CCC(Cc2ccc(Nc3ncc(-c4ccc(F)cc4)s3)nc2)CC1	12.2

SMILES	relative growth in counter assay [%]
NCC(=O)N1CCC(c2cccc(Nc3ncc(Cl)s3)n2)CC1	-23.9
CN(CC(=O)N1CCOC(c2cccc(Nc3nccs3)n2)C1)Cc1ccccc1F (centres undefined)	0.79
O=C(CCCOc1ccccc1)Nc1ccc(S(=O)(=O)Nc2ncccn2)cc1	2.79
CC(=O)Nc1ccc(S(=O)(=O)Nc2ccccn2)cc1	-7.51
CCCc1cnc(Nc2cccc(C3CCN(C(=O)C4CCCCC4)CC3)n2)s1	-19.4
Cc1cnc(Nc2cccc(C3CCN(C(=O)C4C5C=CC(C5)C4C(=O)NCCO)CC3)n2)s1 (centres undefined)	-24.7
Cc1cnc(Nc2cccc(C3CCN(CC(=O)Nc4c(F)cccc4F)CC3)n2)s1	-16.6
CCCc1cnc(Nc2cccc(C3CCN(C(=O)[C@@H]4CCCCN4)CC3)n2)s1	-21.3
CC(C)CC(=O)N1CCCC1c1csc(Nc2ccccn2)n1 (centres undefined)	-4
CCOCC(=O)Nc1ccc(S(=O)(=O)Nc2ncccn2)cc1	-2.18
O=C(CN1C(=O)c2ccccc2C1=O)Nc1ccc(S(=O)(=O)Nc2ncccn2)cc1	-1.34
CCOCCC(=O)Nc1ccc(S(=O)(=O)Nc2ncccn2)cc1	3.97
CC(C)C(=O)N1CCCC1c1csc(Nc2ccccn2)n1 (centres undefined)	6.43
Cc1cnc(Nc2cccc(C3CN(C(=O)c4ccccn4)CCO3)n2)s1 (centres undefined)	-7.73
O=C(Nc1ccc(S(=O)(=O)Nc2ncccn2)cc1)Oc1ccccc1	-1.98
Cc1cnc(Nc2cccc(C3CCN(CC(=O)N4CCC(C)CC4)CC3)n2)s1	-9.8
Cc1csc(Nc2cccc(C3CCCN3C(=O)c3cn4cc(Cl)ccc4n3)n2)n1 (centres undefined)	22.3
CC(=O)N1CCC(c2csc(Nc3ccc(F)cn3)n2)CC1	4.68
CC(=O)Nc1ccc(-c2csc(Nc3ccc(Cl)cn3)n2)cc1	-4.91
O=C(O)CCCCCNc1cccc2c1C(=O)N(C1CCC(=O)NC1=O)C2=O (centres undefined)	1.33
